Source: PubChem BioAssay (NCATS)
Inconclusive results are not listed. Calls of active or inactive are those of the source. Calls follow the shape of the dose curve; as a rule, active = well fitted inhibition curve with a large enough effect; inconclusive = small, poorly fitted or top-dose-only effect; inactive = flat fitted curve, though single readings scatter.

Tests used:
Test in all cases: qHTS profiling for inhibitors of Plasmodium falciparum proliferation (AID 504749); also: nearly all actives have a fitted effect of over 60% in size
Conditions in all cases: P. falciparum in erythrocytes, SYBR Green DNA, 72 h; series mostly up to 28.7 µM
CP237 = tested on: CP237
Outline: (§1)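 Infected RBCs, 0.3% parasitemia/2.5% Hct final; cpd 72 h, 37 C, 5% CO2; lysis buffer with saponin/triton/SYBR Green I, o/n RT dark; FI 485/535; norm. to artemisinin (0.29 uM) and DMSO.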

CP238 = tested on: CP238
Outline: as §1

CP250 = tested on: CP250
Outline: as §1

CP252 = tested on: CP252
Outline: as §1

CP256 = tested on: CP256
Outline: as §1

CP260 = tested on: CP260
Outline: as §1

CP262 = tested on: CP262
Outline: as §1

CP265 = tested on: CP265
Outline: as §1

CP266 = tested on: CP266
Outline: as §1

CP268 = tested on: CP268
Outline: as §1

CP269 = tested on: CP269
Outline: as §1

CP286 = tested on: CP286
Outline: as §1

CP291 = tested on: CP291
Outline: as §1

CP297 = tested on: CP297
Outline: as §1

CP305 = tested on: CP305
Outline: as §1

CP315 = tested on: CP315
Outline: as §1

CP325 = tested on: CP325
Outline: as §1

CP329 = tested on: CP329
Outline: as §1

CP335 = tested on: CP335
Outline: as §1

CP247 = tested on: CP247
Outline: as §1

Measured: Potency
Potency is read from the fitted curve at half-maximal effect.

COc1cc([C@H]2Oc3cc([C@H]4Oc5cc(O)cc(O)c5C(=O)[C@@H]4O)ccc3O[C@@H]2CO)ccc1O
inactive: CP237 | CP238 | CP250 | CP252 | CP256 | CP260 | CP262 | CP265 | CP266 | CP268 | CP269 | CP286 | CP291 | CP297 | CP305 | CP315 | CP325 | CP329 | CP335

N=C(N)N1CCc2ccccc2C1
inactive: CP237 | CP238 | CP247 | CP250 | CP252 | CP256 | CP262 | CP265 | CP266 | CP268 | CP269 | CP286 | CP291 | CP297 | CP305 | CP315 | CP325 | CP329 | CP335

CCCCCCCCCCCCOCCOCCOCCOCCOCCOCCOCCOCCOCCO
inactive: CP237 | CP262 | CP266 | CP268 | CP269 | CP286 | CP291 | CP297 | CP305 | CP315 | CP325 | CP329

CC[N+](C)(CC)CCOC(=O)C(O)(c1ccccc1)C1CCCCC1 (stereo not drawn)
inactive: CP237 | CP238 | CP252 | CP256 | CP260 | CP265 | CP266 | CP268 | CP269 | CP315 | CP325 | CP329

CCN(CC)CCOc1ccc2c(c1)C(=O)c1cc(OCCN(CC)CC)ccc1-2
inactive: CP262 | CP315
active: CP237 12.6 µM | CP256 11.2 µM | CP286 10 µM

OC(C#CCN1CCCC1)(c1ccccc1)c1ccccc1
inactive: CP266 | CP315
active: CP237 5.01 µM | CP260 8.91 µM | CP297 12 µM

Cc1ccc(-c2ncc(Cl)cc2-c2ccc(S(C)(=O)=O)cc2)cn1
inactive: CP260 | CP262 | CP266 | CP286 | CP291 | CP297 | CP305 | CP315 | CP325 | CP329

Cc1cccc(C)c1NC(=O)CN1CCCC1
inactive: CP238 | CP247 | CP252 | CP256 | CP260 | CP262 | CP265 | CP268 | CP269 | CP286 | CP291 | CP297 | CP305 | CP315 | CP325 | CP329 | CP335

Clc1cccc(C(c2ccc3nc[nH]c3c2)n2ccnc2)c1 (stereo not drawn)
inactive: CP238 | CP262

CN1CCN(c2c(F)cc3c(=O)c(C(=O)O)cn4c3c2SCC4)CC1
inactive: CP238 | CP247 | CP250 | CP262 | CP266 | CP315 | CP329
